IMPase inh = membrane-permeable compound that blocks inositol monophosphatase; P97697; CHO-M1 cells, IP1 accumulation, HTRF TR-FRET ratio; inhibition (IP1 accumulation), % at 46.1 µM; 120,000 tested, under 10 active; AID 901; active means well fitted curve in the direction sought with a large enough effect in the signal ratio, not every such curve was filed as active; inconclusive means small, poorly fitted or top-dose-only effect, or a change in a side signal; inactive means no such curve, though single readings can be large or run the other way; the % refers to the signal ratio;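 further: cells stimulated with carbachol in lithium chloride buffer; plate controls were DMSO basal wells for no effect and reference inhibitor wells for full effect; higher means more IMPase inhibition seen as more IP1 and lower FRET ratio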
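CHO-M1, 2000 cells/well, cultured 16–30 h; cpd up to 46 uM; carbachol (50 uM solution, stimulation buffer w/ 50 mM LiCl, pH 7.4), 30 min 37C; IP-One TR-FRET, 10 min RT; Ex 320/Em 665, 620; Hill-fit AC50.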
Lamin A splicing = changes lamin A minigene splicing in HeLa cells. HeLa LMNA splicing GFP/RFP minigene ratio, 48 h. Potency, µM (titrated, usually from 46.1 µM), inactives show top-dose ratio change, negative = inhibition, most hits filed as inhibitors. actives 0.01% (n = 200,000). AID 1487; active means well fitted inhibition curve with a large enough effect in the signal ratio, with a control signal flat, not every such curve was filed as active; inconclusive means small, poorly fitted or top-dose-only effect, or effect the other way, or a change in a side signal; the % refers to the signal ratio; further: potency means the concentration at half of the fitted maximal effect
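Read-out is the ratio of GFP to DsRed2 object intensity, acquired by 488 nm laser-scanning cytometry on HeLa lamin A-EGFP minigene reporter cells. Compound incubation 48 hrs at 37 °C in Opti-MEM with 2% FBS; DMSO 0.5% final.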
ALDH1A1 block = inhibitors of human aldehyde dehydrogenase 1A1 | actives 7.3% (n = 220,000) | P00352 | AID 1030 | Potency, µM (series often up to 75.3 µM), for the others: top-dose activity, negative = inhibition, usual class: inhibitors | Purified ALDH1A1, NADH fluorescence, propionaldehyde substrate;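 further: potency means the concentration at half of the fitted maximal effect; plate controls were no enzyme wells and a reference inhibitor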
Target sequence (P00352 whole entry, looked up): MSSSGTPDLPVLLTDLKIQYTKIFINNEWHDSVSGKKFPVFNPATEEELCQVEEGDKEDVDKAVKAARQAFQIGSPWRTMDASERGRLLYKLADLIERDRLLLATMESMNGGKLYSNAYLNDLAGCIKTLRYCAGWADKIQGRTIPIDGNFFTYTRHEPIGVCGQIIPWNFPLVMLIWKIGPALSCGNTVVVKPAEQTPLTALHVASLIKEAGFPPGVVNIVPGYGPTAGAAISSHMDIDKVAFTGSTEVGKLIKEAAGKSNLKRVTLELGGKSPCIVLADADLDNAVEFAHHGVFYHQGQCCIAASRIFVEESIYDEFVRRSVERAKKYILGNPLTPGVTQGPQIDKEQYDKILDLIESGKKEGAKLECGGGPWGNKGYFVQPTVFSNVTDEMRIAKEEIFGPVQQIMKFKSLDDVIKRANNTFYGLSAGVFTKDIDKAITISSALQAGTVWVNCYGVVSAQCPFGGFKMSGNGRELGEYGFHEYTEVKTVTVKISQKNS
Luc counter = counter-screen: inhibitors of Kinase-Glo firefly luciferase | Kinase-Glo luciferase, ATP luminescence, 8 min | Potency, µM (top dose mostly 38.3 µM), inactives show at the highest dose activity change, negative = inhibition, actives largely listed as inhibitors | actives 0.28% (n = 200,000) | AID 1379; active means well fitted inhibition curve with a large enough effect; inconclusive means small, poorly fitted or top-dose-only effect; further: potency means the concentration at half of the fitted maximal effect; nearly all actives have a fitted effect of over 60% in size
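Inhibition of Kinase-Glo luciferase light generation was assessed at 10 uM ATP in pH 7.2 imidazole buffer, with luminescence measured after eight minutes at ambient temperature.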
HPGD block = blocks human HPGD enzyme activity; actives 4.3% (n = 150,000); Potency, µM, inactives show top-dose activity change, negative = inhibition, hits mostly inhibitors; purified HPGD, NADH fluorescence kinetic, PGE2 substrate; P15428; further: potency means the concentration at half of the fitted maximal effect
Target sequence (P15428 whole entry, looked up): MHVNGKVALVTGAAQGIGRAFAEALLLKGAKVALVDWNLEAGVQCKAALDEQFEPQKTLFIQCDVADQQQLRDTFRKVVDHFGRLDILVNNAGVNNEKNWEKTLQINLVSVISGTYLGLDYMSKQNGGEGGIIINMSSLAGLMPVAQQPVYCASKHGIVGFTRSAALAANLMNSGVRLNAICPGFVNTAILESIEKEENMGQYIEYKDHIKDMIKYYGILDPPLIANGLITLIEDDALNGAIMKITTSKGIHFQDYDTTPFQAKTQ
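NADH formation kinetics: reaction with 30 uM PGE2 and 1 mM NAD+ (final), 20 nM enzyme, Tris-HCl pH 8 with Tween 20, after 15 min compound preincubation at room temperature. Fluorescence change, last versus first of five reads.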
PNC inhibitor = blocks assembly of the perinucleolar compartment; PC3M PTB-GFP, PNC prevalence imaging, 16 h; stronger effect = lower value; activity change (PNC), negative = inhibition, % at 10 µM; actives 3.1% (n = 140,000); AID 2417;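 active means readout at or below -70, meaning at least 70% loss of cells showing the perinucleolar compartment, a nuclear body marking cancer cells; inconclusive means readout between -30 and a set limit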;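 further: plate controls were DMSO wells for no effect and camptothecin positive control wells for full effect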
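PC3M cells stably expressing PTB-GFP, 750–1000 cells/well, treated 16 h at 37 °C with compound (23 nl of library stock), in duplicate. After paraformaldehyde fixation and Hoechst stain, imaged at 20x; PNC prevalence scored by image analysis.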
The depositor's hits bear a star; ? = inconclusive; nt = no result given; [ ] = another dose, or the depositor's remark. Most compounds without a hit are left out; they make up all but 10% or so of the library. Unless noted, the call rests on the fitted dose curve; in most records, active means well fitted inhibition curve with a large enough effect (not every such curve was filed as active); inconclusive means small, poorly fitted or top-dose-only effect, or another doubt; inactive means no such curve, though single readings can be large or run the other way. Unless noted, on the % scale 0 is the no-effect control and ±100 the full control effect.

SMILES	IMPase inh	Lamin A splicing	ALDH1A1 block	Luc counter	HPGD block	PNC inhibitor
CCOc1ccccc1C(=O)NCc1ccc2c(c1)CCN2C(=O)c1ccccc1	nt	-9.8%[46 µM]	nt	nt	nt	nt
O=C(NC(=S)NCCC1=CCCCC1)c1cccnc1	nt	-4.6%[46 µM]	14.1µM*	0.3%	nt	nt
C=CCN1C(=O)/C(=C\c2ccc(OC(=O)c3ccco3)c(OC)c2)SC1=S	nt	nt	0.224µM*	0.3%	nt	nt
Oc1cccc2ccc(/C=C/c3c(F)cccc3Cl)nc12	nt	?	-4.0%	?	nt	nt
COC(=O)c1ccc(C(=S)N2CCCCC2)cc1	nt	13.0%[46 µM]	-6.5%	-2.1%	nt	nt
NC(=O)c1c(NC(=O)CCCC(=O)O)sc2c1CCCCCC2	nt	?	5.9%	0.1%	28.2µM*	34.2
CCOc1ccc(NC(=S)NNc2ccnc3cc(Cl)ccc23)cc1	nt	?	3.16µM*	-1.6%	nt	nt
COc1ccc(C)cc1NC(=O)CSc1nc(=O)n(Cc2ccccn2)c2c1CCC2	nt	-13.0%[46 µM]	nt	nt	nt	nt
CCOC(=O)c1nnn(CC(=O)Nc2ccccc2OC)c1C(=O)OCC	-9.4	-5.6%	11.6%	-4.7%	6.7%	-113.4*
CCOC(=O)c1c(-c2ccccc2)csc1NC(=O)CSc1ccccc1	nt	?	?	0.6%	-17.0%	-10.2
CCOC(=O)/C(C#N)=C\c1ccc(OC)c(OC)c1	nt	5.9%[46 µM]	?	4.5%	nt	nt
CCCCCCCC/C=C\CCCCCCCC(N)=O	-2.3	nt	4.5%	-0.9%	-7.7%	nt
Cc1ccc(OCC(=O)Nc2cccc(C)n2)c(C)c1	2.5	1.1%	1.8%	-12.6%	-8.4%	-24.7
Nc1nc2ccc(S(=O)(=O)N3CCCCC3)cc2s1	?	-14.3%	6.31µM*	-1.2%	14.1µM*	-12.6
Cc1ccc(-n2c(N)c(C(N)=O)sc2=S)cc1	-1.9	5.0%	4.47µM*	1.0%	7.94µM*	-5.1
COc1ccc(C2=NN(CN3C(=O)C(=O)c4ccccc43)C(c3ccc(OC)cc3)C2)cc1 (centres undefined)	nt	?	0.112µM*	0.8%	-22.7%	?
CCOC(=O)c1c(-c2ccc(C)o2)csc1NC(=O)CN1CCOCC1	1.4	-2.6%	-12.6%	6.2%	?	?
O=C(C1=C(O)C(=O)N(c2ncccn2)C1c1cccc(Cl)c1)c1ccco1 (centres undefined)	-18.2	16.9%	17.8µM*	-3.5%	-13.1%	21.1
Fc1cc(F)c(F)c(SCCc2ccncc2)c1F	17.1	?	7.94µM*	-1.0%	?	?
CCOc1ccc(NC(=O)CSc2nc(=O)[nH]c3c2CCC3)cc1	nt	7.7%[46 µM]	nt	nt	nt	nt
C=C1OC(CO)(n2cnc3c(N)ncnc32)C(O)C1O (centres undefined)	nt	nt	-2.1%	0.8%[39.9 µM]	-7.8%	nt
CCOC(=O)C1C(=O)CC(C)(O)C(C(=O)OCC)C1c1ccc(N(CC)CC)cc1 (centres undefined)	11.9	2.5%	-8.0%	4.8%	7.1%	-118.9*
CCn1c(O)c(/C=N/N=C2CCCC2)c2ccc(C3=NNC(=O)CC3)cc21	0.4	10.5%	?	-1.2%	15.8µM*	-18.1
Cc1cc(-c2ccccc2)nc(-c2ccccc2)c1C	nt	-2.8%[46 µM]	?	12.6µM*	nt	nt
CCn1c(C)nc2cc(C(=O)N/N=C/c3cccc(OC)c3O)ccc21	nt	nt	-2.6%	1.9%	nt	nt
SMILES	IMPase inh	Lamin A splicing	ALDH1A1 block	Luc counter	HPGD block	PNC inhibitor
O=C1NN(c2ccccc2)C(=O)/C1=C\c1cccc(OC(=O)c2cccs2)c1	-0.6	4.9%	7.94µM*	16.9%	2.51µM*	-6.5
COC(=O)c1ccc(COn2c(=O)c(C)[n+]([O-])c3ccccc32)cc1	5.8	0.0%	?	0.6%	-13.3%	38.7
O=C(/C=C/Nc1ccccc1F)c1ccc(Br)cc1	nt	-7.5%	3.2%	-10.6%	-16.2%	-115.2*
COC(=O)C/C=C\[C@@H](C)[C@@H](/C=N\OC[C@@H](C)[C@H](OCc1ccccc1)C(C)C)OC	nt	nt	-2.3%[13.5 µM]	nt	nt	nt
CCOC(=O)c1sc(=S)n(CC)c1NC(=O)CC	4.8	-6.5%	-10.5%	-1.0%	-5.4%	3.7
CCC(C)NC(=O)c1sc2nc(C)c(C(=O)Nc3ccc(C)cc3C)c(-c3ccc(NC(C)=O)cc3)c2c1N (centres undefined)	6.3	nt	nt	nt	nt	nt
CCOC(=O)CNC(=O)N1CCCC(CCC(=O)NCc2ccc(F)c(F)c2)C1 (centres undefined)	nt	nt	31.6µM*	7.9%	nt	nt
CCCCNC(=O)CC1Nc2cc(C)c(C)cc2NC1=O (centres undefined)	2.9	nt	nt	nt	nt	nt
CN(C)/C=C(\C#N)C(=O)c1cccc(Oc2ccc(Br)cc2)c1	-1.4	15.3%	-1.4%	-0.1%	-19.0%	?
COc1cc(C(=O)NC(=S)Nc2ccc3c(c2)C(=O)N(C)C3=O)cc(OC)c1OC	nt	-6.8%	1µM*	0.6%	-3.9%	9.5
CN[C@@H]1[C@H](O[C@@H]2O[C@H](CO)[C@@H](N)[C@H](O)[C@@H]2O)O[C@H]2C[C@@H](N)[C@@H](O[C@H]3[C@@H](O)[C@H](O)[C@H](N)C[C@@H]3N)O[C@H]2[C@H]1O	-2.1[20.6 µM]	-12.7%	-2.6%[20.9 µM]	0.2%[17.1 µM]	1.0%	nt
O=C(NC1=NCCS1)c1ccc(N2CCCC2=O)cc1	nt	3.1%[46 µM]	8.2%	-0.5%	nt	nt
COc1ccc(C(=O)NCCn2ccc3ccccc32)c(OC)c1	?	?	10µM*	1.2%	?	22.8
CN(Cc1ccco1)C(=O)c1c[nH]c2ccc(S(=O)(=O)Nc3ccc4c(c3)OCCO4)cc2c1=O	nt	-7.2%	22.4µM*	0.4%	17.8µM*	37.3
Cc1cccc2cc(CN(CC3CCCO3)C(=S)NCc3ccco3)c(=O)[nH]c12 (centres undefined)	nt	?	?	0.1%	-12.7%	12.1
CCn1c(-c2ccc(C(C)(C)C)cc2)n[nH]c1=S	2.2[1.84 µM]	-11.3%	?	0.7%	?	-88.6*
Cc1nc(N2CCN(C)CC2)[nH]c(=O)c1Cc1cccc2ccccc12	-0.3	-2.9%	?	3.9%	-13.6%	-2.3
Cc1ccc(OCC(=O)Nc2sc3c(c2C(N)=O)CCCC3)c(C(C)(C)C)c1	10.8	nt	nt	nt	nt	nt

From PubChem BioAssay
